Assay outcomes deposited in PubChem BioAssay by National Center for Advancing Translational Sciences (NCATS).
DT40 TDP1 CPT: qHTS for Inhibitors of human tyrosyl-DNA phosphodiesterase 1 (TDP1): qHTS in cells in presence of CPT; AID 686979, 2013; 420,000 compounds, 12% hits; chicken DT40 Tdp1-/-;hTDP1 cells + 20 nM CPT, ATP luminescence, 48 h; Potency, µM (series often up to 46.2 µM), without a hit: at the top dose activity change, negative = growth inhibition, usual class: inhibitors; also: potency is read from the fitted curve at half-maximal effect; % is scaled to controls: 0 for no effect and ±100 for the full control effect; nearly all actives have a fitted effect of over 55% in size
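Cell growth measured by CellTiter-Glo luminescence after a minimum 48 h, 37 C compound exposure with 20 nM CPT in Tdp1-knockout DT40 cells stably expressing hTDP1, seeded 400/well; qHTS titration format.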
TDP1 cell noCPT: qHTS for Inhibitors of human tyrosyl-DNA phosphodiesterase 1 (TDP1): qHTS in cells in absence of CPT; DT40 Tdp1-/- hTDP1 cells, no CPT, ATP luminescence, 48 h; Potency, µM (doses to about 46.2 µM), without a hit: at the top dose activity change, negative = growth inhibition, hits mostly inhibitors; 420,000 compounds, 15% hits; also: potency is read from the fitted curve at half-maximal effect; % is scaled to controls: 0 for no effect and ±100 for the full control effect; nearly all actives have a fitted effect of over 55% in size
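DT40 Tdp1-/-;hTDP1 cells, no CPT (DMSO vehicle only), 400 cells/well; compounds pin-transferred; ≥48 hr, 37 °C; CellTiter-Glo 30 min RT dark, luminescence read.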
IL-1B inflam inh: qHTS for Inhibitors of Inflammasome Signaling: IL-1-beta AlphaLISA Primary Screen. THP-1 LPS/ATP IL-1B secretion, AlphaLISA, 16 h; stronger effect = lower value. activity change, % at 57.5 µM. 360,000 compounds, 4.7% hits. AID 743279, 2014; in the data active = activity change below about -50%; inconclusive = mostly about -30% to -49%; also: % is scaled to controls: 0 for no effect and ±100 for the full control effect
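Secreted IL-1B measured by AlphaLISA bead assay after 16 h compound exposure of THP-1 cells; compounds (final up to 57.5 uM) added 1 h before LPS (250 ng/mL) and ATP (1.25 mM) stimulation; lower signal means less secretion.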
D3 antag: qHTS of D3 Dopamine Receptor Antagonist: qHTS; D3R cells, DiscoveRx beta-arrestin luminescence, antagonist mode; stronger effect = lower value; max response, negative = inhibition, %; D(3) dopamine receptor (Homo sapiens), P35462; 360,000 compounds, 2.5% hits; AID 652054, 2013; in the data active = max response below about -50%; inconclusive = no clear call, values can overlap the other calls; also: % is scaled to controls: 0 for no effect and ±100 for the full control effect
Target sequence (P35462 whole entry, looked up): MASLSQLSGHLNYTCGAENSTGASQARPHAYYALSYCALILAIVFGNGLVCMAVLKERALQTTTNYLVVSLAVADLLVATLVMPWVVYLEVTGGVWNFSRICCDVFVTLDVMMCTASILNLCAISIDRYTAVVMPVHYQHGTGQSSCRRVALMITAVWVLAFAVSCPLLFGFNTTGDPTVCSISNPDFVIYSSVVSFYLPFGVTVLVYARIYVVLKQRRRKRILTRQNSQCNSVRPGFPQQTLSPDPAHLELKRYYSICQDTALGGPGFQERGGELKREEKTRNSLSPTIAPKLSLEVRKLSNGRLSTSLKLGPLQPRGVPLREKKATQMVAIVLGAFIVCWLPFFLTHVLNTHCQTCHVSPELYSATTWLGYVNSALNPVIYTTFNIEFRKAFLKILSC
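Cells plated overnight at 1500 cells/well, then exposed to library compounds with dopamine controls for 90 minutes at 37 degrees C. DiscoveRx reagent added for 30–60 minutes at room temperature; luminescence read, quantitative HTS format.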
DRD3 agonist: qHTS of D3 Dopamine Receptor Agonist: qHTS; D(3) dopamine receptor (Homo sapiens), P35462; 410,000 compounds, 0.58% hits; D3R DiscoveRx beta-arrestin cells, luminescence, 90 min; max activation, %; in the data active = max activation above about 30%; also: 0% is about no effect
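Agonist-mode cell screen: cells plated at 1500/well and incubated overnight at 37 °C, then exposed to library compounds for 90 min at 37 °C. Detection reagent was added for 30–60 min at room temperature, and luminescence was read.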
ClpP mod: qHTS Assay for Activators of ClpP. purified B. subtilis ClpP, FRET peptide cleavage, 20 min. Potency, µM (doses to about 57.5 µM), for inactives: at the top dose activity change, negative = active. 340,000 compounds, 1.9% hits. AID 651965, 2013; active = well fitted falling curve with a large enough effect; inconclusive = small, poorly fitted or top-dose-only effect; inactive = no such curve, though single readings can be large or run the other way; also: potency is read from the fitted curve at half-maximal effect; the source files actives as falling curves though it sought activators and does not explain the sign; nearly all actives have a fitted effect of over 65% in size
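ClpP 10 microg/mL final, pH 8 Tris/KCl buffer with BSA, glycerol, Tween-20; compound pinned in; FRET-FV substrate; RT 20 min; Ex320/Em430; ΔFRET vs ADEP 5.8 microM, DMSO, no enzyme.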
* marks the source's active call; other numbers are inactive results; ? = inconclusive; . = no result shown; [ ] = another dose, or the depositor's remark. Rows were chosen to be rich in hits. Some 21% of all compounds tested hit in one or more screens of this group. Unless noted, calls follow the shape of the dose curve; as a rule, active = well fitted inhibition curve with a large enough effect; inconclusive = small, poorly fitted or top-dose-only effect; inactive = flat fitted curve, though single readings scatter.

SMILES	DT40 TDP1 CPT	TDP1 cell noCPT	IL-1B inflam inh	D3 antag	DRD3 agonist	ClpP mod
OC(COCc1ccc(Cl)cc1)CN1CCCCC1 (configuration not stated)	4.7%	-1.0%	-2.8	-2.2	-0.3	-2.5%
C/C(N)=C(/C#N)C(=O)CSc1nnnn1-c1ccc(C)cc1C	23.1µM*	13µM*	0.0	6.2	2.2	-1.2%
O=c1[nH]c2ccccc2c2ccccc12	?	?	0.0	7.8	0.2	-23.3%
COc1ccc(-n2c(COc3cccc(C)c3)n[nH]c2=S)cc1	5.3%	2.4%	17.9	-19.4	-6.2	.
CCCCN(c1nc2ccccc2nc1Cl)S(=O)(=O)c1ccc(C)cc1	20.6µM*	9.2µM*	7.6	-0.8	0.0	-8.5%
O=C1CN(c2ccc(Cl)cc2)C2(CCCCC2)S1	29.1µM*	?	2.8	5.8	-0.3	1.5%
COc1ccc(CCNc2cc(C)nc3c(-c4ccccc4OC)cnn23)cc1OC	?	18.4µM*	-3.9	29.7	5.4	.
C=CC[C@@H](CC(=O)OC(C)(C)C)C(=O)OC[C@@H]1CCCN1C(=O)[C@@H](CC=C)CC(=O)N[C@H](CO)Cc1ccccc1	23.1µM*	?	-19.2	0.0	-2.1	0.6%
CCN(CC)CCNc1ccc(CO)c2oc3ccccc3c(=O)c12	8.2µM*	8.2µM*	-55.2*	-1.0	1.0	-0.2%
CCOC(=O)C1CCN(C(=O)CN(c2ccc3c(c2)OCCO3)S(=O)(=O)c2ccccc2)CC1	?	-29.6%	-5.6	-0.5	-0.2	.
CCCCOc1ccc(C2(C(=O)O)CCCC2)cc1	-21.9%	-28.8%	9.4	43.8	8.5	-4.2%
C=CCOc1ccc(/C=C/C(=O)OCC(=O)N(C)CC(=O)Nc2ccc(F)cc2)cc1	-4.7%	-8.4%	1.8	-11.1	-11.2	-2.2%
CC(C)C[C@H](NC(=O)OC(C)(C)C)c1nnc(SCc2ccccc2)o1	?	23.1µM*	-18.5	-27.1	-7.5	-0.9%
COc1ccc(OC)c(/C=C2\S/C(=N/NC(=O)c3ccc4ccccc4c3)NC2=O)c1	4.8%	-6.5%	18.7	2.2	0.6	-0.9%
CC1CCC(NC(=O)COC(=O)C2=NN(c3ccccc3)C(=O)CC2)CC1 (configuration not stated)	-10.5%	10.6%	17.5	2.9	-9.0	0.0%
CCC(=O)Nc1c(S(=O)(=O)c2ccccc2)c2nc3ccccc3nc2n1C(C)c1ccccc1 (configuration not stated)	?	?	?	17.8	3.0	31.6µM*
O=C(CNC(=O)C1COc2ccccc2O1)N/N=C\c1ccccc1Cl (configuration not stated)	-9.4%	-11.5%	-1.2	-19.0	-18.7	.
OC(c1cccc(Cl)c1)c1ncc(-c2cccc3ccccc23)[nH]1 (configuration not stated)	20.6µM*	16.4µM*	-20.7	-23.3	24.1	4.2%
O=C(Nc1ccc(Cc2ccc(NC(=O)Nc3cccnc3)cc2)cc1)Nc1cccnc1	-16.0%	-13.1%	-24.9	9.9	3.4	-0.8%
CCOc1ccccc1N1CCN(C(=O)c2cc(-c3cc(OC)ccc3OC)nc3ccccc23)CC1	23.1µM*	13µM*	?	28.5	7.2	-24.2%
COc1ccc(Nc2cc(C)c3cc(NC(=O)Cc4ccc(Cl)cc4)ccc3n2)cc1	?	?	.	.	12.8	?
NNC(=O)c1ccc(CSc2nc3ccccc3[nH]2)cc1	?	?	-18.7	-56.3*	-7.0	.
CCN(CC)S(=O)(=O)c1ccc2c(c1)N(CC(=O)Nc1cccc(C)c1C)C(=O)C1CCCN21 (configuration not stated)	-18.4%	?	.	.	2.1	-3.7%
CCSc1nc2sc3c(c2c(=O)n1-c1ccc(C)cc1)CCCC3	?	8.2µM*	.	.	-5.2	-4.1%
CCc1nc(Sc2nc(C)cc(C)n2)c2oc3ccccc3c2n1	?	20.6µM*	-9.5	43.1	12.0	-4.2%
